Assay results published in the supplement of paper PMC11732987, “Enantioselective OTUD7B fragment discovery through chemoproteomics screening and high-throughput optimisation” (Communications Chemistry, 2025).

Experiments:
Assay in all cases: log2 ratio of Biotin-Ahx-Ub-VS probe labelling (fragment/DMSO); higher = less target engagement (more negative = stronger competition), active = hit call of the paper (q ≤ 0.05, log2 ratio ≤ -1)
Details in all cases: compound concentration: 200 uM; treatment time: 3 h
OTUD6B = target: T1, OTUD6B (UniProt Q8N6M0)
T1 sequence (whole entry): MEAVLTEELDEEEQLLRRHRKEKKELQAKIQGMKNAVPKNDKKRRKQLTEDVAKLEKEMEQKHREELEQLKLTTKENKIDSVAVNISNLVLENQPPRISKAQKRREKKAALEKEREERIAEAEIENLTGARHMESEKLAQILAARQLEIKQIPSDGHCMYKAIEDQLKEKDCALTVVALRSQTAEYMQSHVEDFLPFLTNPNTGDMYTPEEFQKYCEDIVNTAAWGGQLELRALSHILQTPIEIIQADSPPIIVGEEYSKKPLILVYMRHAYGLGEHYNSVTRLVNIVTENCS
Procedure, shortened: (§1)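 Each value is an average log2 ratio of fragment to vehicle, tested by unpaired t-test. The underlying Spectronaut label-free quantities were global-median-normalised, and only proteins with ≥2 unique peptides were included. Triplicate HEK293T lysate samples (495 µg) were exposed to fragment at 200 µM or vehicle for 3 h, then to Biotin-Ahx-Ub-VS at 0.5 µM final for 1 h, before NeutrAvidin enrichment of labelled DUBs, LysC and trypsin digestion, and diaPASEF LC-MS/MS.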

OTUD7B = target: T2, OTUD7B (UniProt Q6GQQ9)
T2 sequence (whole entry): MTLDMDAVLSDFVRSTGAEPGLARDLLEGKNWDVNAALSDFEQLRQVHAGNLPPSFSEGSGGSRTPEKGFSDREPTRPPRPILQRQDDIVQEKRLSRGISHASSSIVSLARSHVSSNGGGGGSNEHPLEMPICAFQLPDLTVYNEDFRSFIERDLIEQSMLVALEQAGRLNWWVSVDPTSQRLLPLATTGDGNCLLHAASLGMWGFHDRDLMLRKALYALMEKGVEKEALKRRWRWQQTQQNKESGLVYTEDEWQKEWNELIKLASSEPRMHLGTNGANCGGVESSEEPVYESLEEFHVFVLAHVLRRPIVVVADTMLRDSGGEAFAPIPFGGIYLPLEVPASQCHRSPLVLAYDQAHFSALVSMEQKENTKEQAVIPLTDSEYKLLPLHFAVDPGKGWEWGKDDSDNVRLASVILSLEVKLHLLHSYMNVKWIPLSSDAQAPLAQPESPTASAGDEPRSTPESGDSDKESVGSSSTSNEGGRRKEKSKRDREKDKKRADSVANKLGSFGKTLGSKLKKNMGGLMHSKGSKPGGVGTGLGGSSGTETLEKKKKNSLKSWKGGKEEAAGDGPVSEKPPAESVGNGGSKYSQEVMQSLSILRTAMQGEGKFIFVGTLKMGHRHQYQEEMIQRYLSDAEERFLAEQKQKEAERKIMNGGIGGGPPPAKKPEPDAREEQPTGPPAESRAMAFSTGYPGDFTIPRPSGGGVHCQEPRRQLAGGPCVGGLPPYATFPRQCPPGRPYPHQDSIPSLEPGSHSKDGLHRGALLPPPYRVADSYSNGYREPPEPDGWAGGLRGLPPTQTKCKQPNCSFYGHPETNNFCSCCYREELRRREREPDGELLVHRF
Procedure, shortened: as §1

PRPF8 = PRPF8 (UniProt Q6P2Q9)
Procedure, shortened: as §1

PSMD7 = target: T3, PSMD7 (UniProt P51665)
T3 sequence (whole entry): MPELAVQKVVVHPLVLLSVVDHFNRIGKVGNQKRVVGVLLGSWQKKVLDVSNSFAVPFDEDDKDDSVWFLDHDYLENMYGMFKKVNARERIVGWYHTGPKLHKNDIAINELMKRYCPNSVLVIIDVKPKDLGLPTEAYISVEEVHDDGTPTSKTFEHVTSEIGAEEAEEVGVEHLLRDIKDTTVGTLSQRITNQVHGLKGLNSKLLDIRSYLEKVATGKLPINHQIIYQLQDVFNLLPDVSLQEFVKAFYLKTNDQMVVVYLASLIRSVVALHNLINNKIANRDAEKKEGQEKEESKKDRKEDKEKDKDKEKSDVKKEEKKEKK
Procedure, shortened: as §1

UCHL1 = UCHL1 (UniProt P09936)
Chain of UCHL1 (P09936 whole entry, looked up): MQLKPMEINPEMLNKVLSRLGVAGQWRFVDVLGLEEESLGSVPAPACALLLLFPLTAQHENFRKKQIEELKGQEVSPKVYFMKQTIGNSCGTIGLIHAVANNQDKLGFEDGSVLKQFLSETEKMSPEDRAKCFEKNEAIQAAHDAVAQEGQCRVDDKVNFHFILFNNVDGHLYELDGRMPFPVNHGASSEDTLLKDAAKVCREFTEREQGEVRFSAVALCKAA
Procedure, shortened: as §1

UCHL3 = target: T4, UCHL3 (UniProt P15374)
T4 sequence (whole entry): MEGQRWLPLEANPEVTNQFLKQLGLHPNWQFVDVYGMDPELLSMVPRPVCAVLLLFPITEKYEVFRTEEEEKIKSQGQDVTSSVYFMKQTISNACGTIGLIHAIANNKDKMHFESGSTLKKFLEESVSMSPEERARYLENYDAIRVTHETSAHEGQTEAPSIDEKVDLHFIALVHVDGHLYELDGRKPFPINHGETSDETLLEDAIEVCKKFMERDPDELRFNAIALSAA
Procedure, shortened: as §1

UCHL5 = target: T5, UCHL5 (UniProt Q9Y5K5)
T5 sequence (whole entry): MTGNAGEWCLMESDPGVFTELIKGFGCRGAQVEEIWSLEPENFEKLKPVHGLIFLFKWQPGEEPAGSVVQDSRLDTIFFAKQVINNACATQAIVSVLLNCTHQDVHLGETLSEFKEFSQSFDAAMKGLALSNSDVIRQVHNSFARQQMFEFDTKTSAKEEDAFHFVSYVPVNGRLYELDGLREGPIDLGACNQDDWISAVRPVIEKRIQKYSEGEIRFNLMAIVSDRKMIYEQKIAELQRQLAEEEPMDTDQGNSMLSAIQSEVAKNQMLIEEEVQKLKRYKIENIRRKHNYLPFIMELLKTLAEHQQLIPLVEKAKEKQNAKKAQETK
Procedure, shortened: as §1

USP10 = USP10 (UniProt Q14694)
Chain of USP10 (Q14694 whole entry): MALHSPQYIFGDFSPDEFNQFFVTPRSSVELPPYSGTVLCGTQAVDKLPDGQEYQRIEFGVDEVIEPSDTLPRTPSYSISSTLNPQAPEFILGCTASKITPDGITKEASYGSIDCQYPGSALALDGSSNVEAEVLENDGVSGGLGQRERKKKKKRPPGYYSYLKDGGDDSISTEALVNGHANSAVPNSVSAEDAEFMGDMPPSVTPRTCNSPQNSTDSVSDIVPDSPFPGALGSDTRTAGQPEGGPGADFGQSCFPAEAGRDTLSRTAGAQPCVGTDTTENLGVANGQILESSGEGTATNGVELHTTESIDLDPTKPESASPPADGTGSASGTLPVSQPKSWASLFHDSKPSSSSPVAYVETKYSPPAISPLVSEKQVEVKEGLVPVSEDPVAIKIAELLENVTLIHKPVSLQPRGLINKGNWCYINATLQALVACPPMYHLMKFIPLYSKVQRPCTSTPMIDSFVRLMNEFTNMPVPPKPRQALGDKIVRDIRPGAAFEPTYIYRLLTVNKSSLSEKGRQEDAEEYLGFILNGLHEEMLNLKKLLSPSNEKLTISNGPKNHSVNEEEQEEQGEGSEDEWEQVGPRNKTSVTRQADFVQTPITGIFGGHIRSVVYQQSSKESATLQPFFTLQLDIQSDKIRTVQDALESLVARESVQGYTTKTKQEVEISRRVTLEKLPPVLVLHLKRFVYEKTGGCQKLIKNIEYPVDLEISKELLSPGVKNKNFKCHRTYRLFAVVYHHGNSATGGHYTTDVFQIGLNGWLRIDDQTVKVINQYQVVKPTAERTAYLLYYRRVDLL
Procedure, shortened: as §1

USP15 = target: T6, USP15 (UniProt Q9Y4E8)
T6 sequence (whole entry): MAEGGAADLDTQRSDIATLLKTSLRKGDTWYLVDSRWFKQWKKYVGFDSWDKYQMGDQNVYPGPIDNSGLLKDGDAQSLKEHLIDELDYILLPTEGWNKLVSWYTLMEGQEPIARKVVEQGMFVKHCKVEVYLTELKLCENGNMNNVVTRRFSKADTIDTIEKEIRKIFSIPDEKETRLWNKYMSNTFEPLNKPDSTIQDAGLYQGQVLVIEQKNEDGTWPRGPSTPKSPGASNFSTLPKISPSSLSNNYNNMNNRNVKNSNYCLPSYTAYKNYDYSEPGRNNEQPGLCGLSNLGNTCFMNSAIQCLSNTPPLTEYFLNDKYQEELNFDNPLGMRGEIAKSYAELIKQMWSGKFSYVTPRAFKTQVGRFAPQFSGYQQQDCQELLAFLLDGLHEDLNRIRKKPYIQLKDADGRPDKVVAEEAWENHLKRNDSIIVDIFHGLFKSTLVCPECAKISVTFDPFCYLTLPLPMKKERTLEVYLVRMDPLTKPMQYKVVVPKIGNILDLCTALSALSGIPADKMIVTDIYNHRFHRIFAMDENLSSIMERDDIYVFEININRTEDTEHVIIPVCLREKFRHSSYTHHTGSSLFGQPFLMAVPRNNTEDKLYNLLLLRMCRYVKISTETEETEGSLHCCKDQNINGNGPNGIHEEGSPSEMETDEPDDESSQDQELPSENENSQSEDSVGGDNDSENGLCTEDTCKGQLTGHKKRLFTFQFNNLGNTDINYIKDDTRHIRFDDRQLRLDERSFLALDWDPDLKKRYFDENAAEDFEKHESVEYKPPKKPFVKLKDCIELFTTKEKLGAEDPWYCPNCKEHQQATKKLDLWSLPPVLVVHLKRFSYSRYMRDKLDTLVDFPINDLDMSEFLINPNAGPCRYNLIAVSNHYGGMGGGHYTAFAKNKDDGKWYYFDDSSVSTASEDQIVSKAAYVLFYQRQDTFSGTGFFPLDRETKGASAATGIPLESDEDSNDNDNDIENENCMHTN
Procedure, shortened: as §1

USP16 = USP16 (UniProt Q9Y5T5)
Chain of USP16 (Q9Y5T5 whole entry, looked up): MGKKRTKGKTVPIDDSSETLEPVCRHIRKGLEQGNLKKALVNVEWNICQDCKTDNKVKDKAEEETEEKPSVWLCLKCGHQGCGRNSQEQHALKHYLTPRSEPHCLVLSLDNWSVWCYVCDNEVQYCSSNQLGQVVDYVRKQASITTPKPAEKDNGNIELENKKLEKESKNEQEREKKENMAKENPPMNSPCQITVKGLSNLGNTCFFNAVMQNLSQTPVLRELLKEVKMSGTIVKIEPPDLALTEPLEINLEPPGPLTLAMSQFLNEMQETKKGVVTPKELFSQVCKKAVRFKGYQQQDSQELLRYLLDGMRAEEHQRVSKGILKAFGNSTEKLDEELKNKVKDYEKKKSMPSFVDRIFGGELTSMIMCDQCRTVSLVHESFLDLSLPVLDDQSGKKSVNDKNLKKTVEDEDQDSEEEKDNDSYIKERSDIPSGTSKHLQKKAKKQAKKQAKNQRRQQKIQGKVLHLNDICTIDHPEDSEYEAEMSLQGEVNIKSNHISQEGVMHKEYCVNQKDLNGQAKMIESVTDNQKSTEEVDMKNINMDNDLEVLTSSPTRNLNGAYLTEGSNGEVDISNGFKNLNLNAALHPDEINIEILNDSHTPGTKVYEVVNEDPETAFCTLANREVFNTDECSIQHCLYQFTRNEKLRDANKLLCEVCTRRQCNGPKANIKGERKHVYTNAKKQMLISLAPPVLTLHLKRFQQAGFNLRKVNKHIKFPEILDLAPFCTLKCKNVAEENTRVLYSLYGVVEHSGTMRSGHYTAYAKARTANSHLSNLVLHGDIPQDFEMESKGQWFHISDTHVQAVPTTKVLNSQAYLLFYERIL
Procedure, shortened: as §1

Measured: log2 ratio of Biotin-Ahx-Ub-VS probe labelling

O=C(CCl)N[C@H]1CC[C@@H](CO)CC1
inactive: OTUD6B -0.662 | PRPF8 -0.24 | PSMD7 -0.201 | UCHL3 -0.884 | UCHL5 -0.9 | USP10 -0.226 | USP15 -0.938 | USP16 -0.292
active: OTUD7B -1.44 | UCHL1 -2.47
